NALP1 yeast inh: blocks the NALP1 inflammasome reconstituted in yeast. inhibition, % at 10 µM. S. cerevisiae NALP1/ASC/caspase-1 growth, X-gal OD620, 72 h. 280,000 compounds, 0.61% hits. AID 2071; in the data active means inhibition mostly above about 24%, no sharp cut-off; inactive means mostly below about 32%
dFosB activator: mouse delta FosB homodimer activation. purified delta FosB, TAMRA-CDK5 oligo fluorescence polarization; percent of positive-control signal above neutral wells. activation, % at 25 µM. P13346. 340,000 compounds, 0.99% hits;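 active means mean activation above about 17%, with every replicate also reaching it, limit read from the data, passing the limit was not always enough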
Target sequence (P13346 whole entry, looked up): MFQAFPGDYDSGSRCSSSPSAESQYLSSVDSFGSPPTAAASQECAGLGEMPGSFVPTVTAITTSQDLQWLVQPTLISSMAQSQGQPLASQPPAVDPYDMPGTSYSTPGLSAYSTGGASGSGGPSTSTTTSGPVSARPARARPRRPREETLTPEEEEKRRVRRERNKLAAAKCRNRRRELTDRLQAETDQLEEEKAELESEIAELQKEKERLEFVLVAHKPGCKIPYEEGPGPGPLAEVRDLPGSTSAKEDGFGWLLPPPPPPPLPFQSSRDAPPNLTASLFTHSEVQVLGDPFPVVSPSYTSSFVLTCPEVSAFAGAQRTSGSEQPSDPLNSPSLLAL
CR mimetic SO: caloric restriction mimetics inhibiting age-related superoxide in yeast | S. cerevisiae aged cells, superoxide DHE fluorescence; hits give low values | superoxide response (% of plate mean), % at 10 µM | 330,000 compounds, 0.18% hits | AID 2690;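 active means superoxide response under a set limit, about three screen SD below normal, cut at about 65% in these data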;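 further: yeast aged for seven days with compound at 30 °C before DHE staining; 100% = average MFI of all compound-treated wells on the plate with controls excluded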
UBC13 inh: inhibitors of human UBC13 polyubiquitin chain formation | AID 485273 | inhibition, % at 20 µM | P61088 | 330,000 compounds, 0.47% hits | TR-FRET; in the data active means inhibition above about 45%, passing the limit was not always enough
Target sequence (P61088 whole entry, looked up): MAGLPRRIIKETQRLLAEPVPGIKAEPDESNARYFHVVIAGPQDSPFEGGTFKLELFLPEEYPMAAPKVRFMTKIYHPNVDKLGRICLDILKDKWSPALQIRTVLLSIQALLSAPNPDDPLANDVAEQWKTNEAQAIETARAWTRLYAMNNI
NR3A LBD binder: modulators (binders) of human NR3A ligand-binding domain. NR3A LBD differential scanning fluorimetry, Tm shift; 0% = protein alone, 100% = glycine-bound protein. 340,000 compounds, 2.5% hits. Tm shift relative to glycine control, % at 25 µM;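 active means melting temperature shift of at least 10% of the positive control shift, at one fixed dose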
* marks the source's active call; other numbers are inactive results; ? = inconclusive; · = no result given. In the library only some 4.3% were active in any assay of this set; here they are far more common.

SMILES	NALP1 yeast inh	dFosB activator	CR mimetic SO	UBC13 inh	NR3A LBD binder
Nc1c2c(nc3ccc(Br)cc13)N(Cc1ccccc1)CC2	56*	-1	87	?	0
Cc1ccc(N2CC(C(=O)Nc3c4c(nn3C(C)(C)C)CS(=O)(=O)C4)CC2=O)cc1C (stereo unspecified)	14	-3	88	-4	-1
Cc1ccc(-c2nc3ncccc3o2)cc1NC(=S)NC(=O)c1ccco1	-16	-20	99	5	-12
Cc1cc(C)c(OCC(=O)Nc2nnc(C3CC3)s2)c(C)c1	·	1	·	-9	·
O=C(CN1CCCC1)Nc1cc(C(F)(F)F)ccc1Cl	10	3	96	10	1
COc1ccccc1NC(=O)c1c(Nc2ccccc2C)sc(C(=O)Nc2cccc(Cl)c2)c1N	45	9	114	-29	31*
O=C(Nc1ccc2[nH]c(=S)sc2c1)Nc1ccccc1F	-3	-9	100	8	29*
O=C(OCc1nnc(-c2ccc(Br)cc2)o1)c1cncc(Br)c1	22	-10	103	8	0
O=C(Nc1ccccc1)Nc1cccc(-c2cn3cccnc3n2)c1	15	10	113	-1	13*
Cc1ccc(NC(=O)c2cccs2)cc1S(=O)(=O)Nc1cccc(Cl)c1	9	-11	93	4	35*
Cn1nnc2cc(C(=O)Nc3ccc4ccccc4c3)ccc21	3	-4	101	4	21*
O=C(Nc1ccc2[nH]c(=S)sc2c1)c1ccccc1	16	-3	96	-21	21*
O=[N+]([O-])c1ccc(N=Nc2ccc(O)c3ccccc23)cc1	·	-8	·	·	20*
Cc1ccccc1OCc1nc2ccccc2c(=O)n1/N=C/c1cn[nH]c1-c1ccc(Br)cc1	26	1	95	-15	26*
O=C(Nc1c(-c2ccccc2)nc2ccccn12)c1cccc(F)c1	0	-5	101	4	4
Cc1cc(NCc2ccccn2)ccc1Br	13	3	99	2	11*
O=C(CC1COc2ccccc2O1)NC1CCCCC1 (stereo unspecified)	0	4	97	18	1
CCOc1ccc(C(=O)Nc2ccc(NC(=O)c3ccco3)c(Cl)c2)cc1Br	12	?	90	1	40*
Cc1nc2ccc(NC(=O)c3cccc(S(=O)(=O)N(C)c4ccccc4)c3)cc2s1	17	-9	98	5	18*
O=c1ccc(S(=O)(=O)N2CCCC2)cn1Cc1ccc(Cl)cc1Cl	·	-1	120	8	0
[O-][n+]1nc2ccccc2c2ccccc21	·	-6	·	·	2
Nc1nc2ccccc2n1C(=O)c1ccco1	14	-9	·	·	16*
O=C(NCCCN1C(=O)c2ccccc2C1=O)OCc1ccccc1	·	1	·	·	0
Cc1ccc(CN2CCC(c3cc(-c4ccc(Cl)cc4)n[nH]3)CC2)cc1	35*	9	94	24	-1
COc1ccc(-c2ccnc(SCC(=O)N3CCN(c4ccccc4)CC3)n2)cc1	·	6	67	5	1
SMILES	NALP1 yeast inh	dFosB activator	CR mimetic SO	UBC13 inh	NR3A LBD binder
CC(=O)Nc1ccc(C=NNc2ccc([N+](=O)[O-])cn2)cc1	·	3	·	·	24*
Fc1cccc(Nc2c3c(nc4ccccc24)CCC3)c1	20	-9	94	13	-2
C(=NN=C1c2ccccc2-c2ccccc21)c1c[nH]c2ccccc12	·	0	·	·	17*
COc1cc(C(=O)Nc2cc(Cl)ccc2C)c(-n2cnnn2)cc1OC	10	-4	101	-1	-1
Nc1cc(=O)[nH]c2ncnn12	·	-8	·	·	-2
CN1Cc2c(N3CCOCC3)nc3sc(C#N)c(N)c3c2CC1(C)C	16	2	105	-13	0
O=C1NN=C(CSc2n[nH]c(=S)s2)CS1	-10	0	95	-2	0
C=CCn1c(SCC(=O)c2c(N)n(C)c(=O)n(C)c2=O)nnc1-c1ccccc1F	37*	-4	94	15	-3
Cc1ccc(NC(=O)Nc2ccc(F)cc2)cc1Cl	0	-8	102	0	28*
CCOc1cccc(OCCOCCNC(C)(C)C)c1	10	-3	106	6	16*
O=C(COC(=O)CCC1CCCC1)Nc1nc2c(F)c(F)c(F)cc2s1	14	3	96	8	22*
COc1ccc(N(C)S(=O)(=O)c2cccc(C(=O)Nc3ccc(-n4cnnn4)cc3)c2)cc1	-2	-2	97	9	26*
COc1ccc(NS(=O)(=O)c2ccc(OC)c(NC(=O)CCC3CCCCC3)c2)cc1	15	1	84	-10	22*
CCc1ccc(NC(=O)CSc2n[nH]c(C)c2[N+](=O)[O-])cc1	-1	-4	92	-22	-5
N#Cc1c(N)n[nH]c1Cc1cccc2ccccc12	·	0	·	6	1
Cc1ccc(NS(=O)(=O)c2cc(NC(=O)c3cc4c(s3)CCCC4)ccc2C)c(C)c1	33	2	101	15	25*
CCCCn1c(N)c(N(CCC(C)C)C(=O)CC2CCCC2)c(=O)[nH]c1=O	·	6	124	0	0
COc1cccc(NC(=O)c2ccc(C(=O)c3ccccc3)o2)c1	4	-7	89	-9	-14
CCOc1ccc2nc3ccc4[nH]onc4c3c2c1	·	-11	109	0	31*
Cc1cc(C(=O)CN2c3cccc4cccc(c34)S2(=O)=O)c(C)n1C	·	-10	123	-12	0
COc1cccc(C(=O)Nc2nnc(SCC(=O)Nc3ccc(NC(C)=O)cc3)s2)c1	3	3	106	-10	37*
Cn1cnc([N+](=O)[O-])c1S(=O)(=O)c1ccc(Cl)cc1	80*	6	·	·	0
COC(=O)C1=C(C)N(Cc2ccccc2)C(=NCc2ccccc2)N[C@H]1c1ccccc1	·	-10	95	32	0
c1ccc2c(c1)nnn1c3ccccc3nc21	0	·	101	-21	·
COc1ccc(C(=O)NC(=S)Nc2ccc(N3CCN(C(C)=O)CC3)cc2)cc1[N+](=O)[O-]	·	-13	93	2	-1
SMILES	NALP1 yeast inh	dFosB activator	CR mimetic SO	UBC13 inh	NR3A LBD binder
O=C1NC(=S)S/C1=C\c1cccc([N+](=O)[O-])c1	·	4	·	·	12*
COc1ccc(CCNC(=O)Nc2cccc([N+](=O)[O-])c2)cc1	-17	-4	109	-2	6
CCOC(=O)c1ccc(NC(=O)Oc2ccccc2)cc1	15	2	106	11	34*
C[C@@H](C(=O)NC1CCCCC1)N1C(=O)N2CCc3c([nH]c4ccccc34)[C@@]2(C)C1=O	2	-15	106	0	-2
Cc1c2c(nc3ccccc13)CCC(C)C2 (stereo unspecified)	36*	-12	86	2	3
Cc1ccc2c(c1)C(=O)CC(c1ccccc1)S2 (stereo unspecified)	·	-15	·	·	13*
